Screening data deposited in PubChem by National Center for Advancing Translational Sciences (NCATS).
D1 potentiator: Potentiators of Human D1 Dopamine Receptor: qHTS; AID 504651, 2011; 360,000 tested, 0.036% active; D(1A) dopamine receptor (Homo sapiens), P21728; HEK293 TREx D1 cells, calcium flux, dopamine EC20 potentiation; potentiation, % at 10 µM; in the data active = potentiation above about 30%
TRHR agonist: qHTS for Small Molecule Agonists and Allosteric Enhancers of Human TRH Receptor: Primary Screen for Agonists. TRHR cells, calcium flux fluo-8, FDSS agonist mode. activation, % at 2 µM. 360,000 tested, 0.18% active
Target sequence (P34981 whole entry, looked up): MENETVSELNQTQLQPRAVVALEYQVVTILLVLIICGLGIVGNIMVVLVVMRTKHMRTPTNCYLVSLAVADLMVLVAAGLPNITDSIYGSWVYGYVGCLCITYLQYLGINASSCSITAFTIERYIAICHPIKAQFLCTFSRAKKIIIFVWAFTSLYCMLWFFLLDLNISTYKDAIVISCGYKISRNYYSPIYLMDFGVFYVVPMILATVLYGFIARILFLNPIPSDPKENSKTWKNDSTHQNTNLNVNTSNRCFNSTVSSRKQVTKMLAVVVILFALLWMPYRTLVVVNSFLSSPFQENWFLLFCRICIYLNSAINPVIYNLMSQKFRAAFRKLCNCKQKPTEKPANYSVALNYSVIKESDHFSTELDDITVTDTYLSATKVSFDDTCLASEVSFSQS
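Agonist-mode FDSS calcium read (Ex 480/Em 530, 1 s cycles) in 1536-well TRHR cells with fluo-8 dye, after 10-cycle baseline and 23 nL compound addition; TRH at EC20 (10 nM final) added afterwards for the enhancer phase.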
TRHR PAM: qHTS for Small Molecule Agonists and Allosteric Enhancers of Human TRH Receptor: Primary Screen for Enhancers. TRHR cells, fluo-8 calcium fluorescence, EC20 TRH enhancement. enhancement, % at 2 µM. 360,000 tested, 0.66% active; in the data active = enhancement above about 30%
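TRHR-expressing cells loaded with fluo-8 calcium dye were read kinetically (ex 480/em 530) during compound addition, then stimulated with an EC20 of TRH (10 nM final). Enhancement of the Gq-mediated intracellular calcium response was scored.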
D1 agonist: Allosteric Agonists of the Human D1 Dopamine Receptor: qHTS | AID 504660, 2011 | 360,000 tested, 1% active | HEK293 T-REx D1 cells, calcium flux, agonist mode | activation, % at 2 µM
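Inducible HEK293 T-REx D1 cells, force-coupled to calcium signalling, were plated at 4000 cells/well with tetracycline and held overnight at 30 C. After no-wash calcium dye loading, compound-evoked calcium rise over 180 s flagged agonists.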
D1 antag: Antagonist of Human D 1 Dopamine Receptor: qHTS. D(1A) dopamine receptor (Homo sapiens), P21728. HEK293 TREx D1 cells, calcium flux, dopamine EC80; active compounds read low. activity change, negative = inhibition, % at 10 µM. 360,000 tested, 3.2% active; in the data active = activity change below about -30%
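Inducible Hek293 Trex D1 cells (tetracycline, overnight, 30 C). Calcium dye 30–90 min RT. Antagonist mode: EC80 dopamine added after 180 s compound read.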
Large screens that a line does not name were inactive; ! = not confirmed by another sample. Shown are actives, neighbours in structure and some others; about 4.6% of the full set was active somewhere. Cut-off read from the data, not from the text of the source, unless noted: active = activation above about 30%; inactive = the rest.

O=C1c2cccc3c(N4CCCCC4)ccc(c23)C(=O)N1CCO	TRHR agonist 68.8, D1 agonist 108.6
CC(=O)c1cccc(CN2CCCC(C(=O)c3ccc4c(c3)OCO4)C2)c1 (stereo unspecified)	none
CCOc1ccccc1NS(=O)(=O)c1ccc2[nH]c(=O)[nH]c2c1	none
COC(=O)N/N=C/c1cccs1	D1 antag -31.6
CCOc1cc(CNC(=O)CCCn2c(=O)c3cccn3c3cccnc32)cc(OCC)c1OCC	D1 antag -33!
N#Cc1c(-n2ncnc2-c2ccccc2C(F)(F)F)sc2c1CCCCC2	none
CCOc1ccc(N2CC(c3nc4ccccc4n3Cc3cccc(Cl)c3)CC2=O)cc1 (stereo unspecified)	D1 antag -34
O=C(CCNC(=O)c1ccc(Br)cc1)NCC1COc2ccccc2O1 (stereo unspecified)	D1 antag -41
COc1cc(F)cc(F)c1[S+](=O)([O-])N1CCN([S+](=O)([O-])c2ccc3c(c2)OCCO3)CC1	none
CC(C)c1ccc(NC(=O)c2cc3c(=O)oc4ccccc4c3s2)cc1	none
Fc1ccc(CNc2ncnc3onc(-c4ccc(F)cc4)c23)cc1	none
COc1ccc(CCNC(=O)c2cc(Nc3cc(C)cc(C)c3)nc3ccccc23)cc1OC	none
O=C(N/N=C/c1cc(Br)ccc1O)c1ccccc1Cl	D1 antag -42
COCCn1c(=NC(=O)CSCC(=O)N2CCOCC2)sc2ccccc21	D1 antag -46.2
OC1(c2ccc(OC(F)F)cc2)CSC(=Nc2cccnc2)N1C1CC1 (stereo unspecified)	D1 antag -30
C=CCNC(=O)c1onc(CSc2ccc(F)c(F)c2)c1C(=O)O	D1 agonist 31
Fc1ccc(Nc2c(-c3ccco3)nc3ccccn23)cc1	TRHR PAM 31.1!
Cc1cc(C)cc(NC(=O)CCCn2c(=O)c3cccn3c3ccccc32)c1	D1 antag -71
Cc1ccccc1C(=O)NNC(=S)NC(=O)c1cccs1	D1 agonist 136.4
O=C1COc2ccc(C(=O)COC(=O)Cc3ccc(Cl)cc3)cc2N1	TRHR PAM 35.7
O=C1/C(=C/C=C/c2ccccc2)Oc2c1ccc(O)c2CN1CCN(CCO)CC1	none
O=C(CCCCn1c(=O)[nH]c2ccsc2c1=O)N1CCN(c2cccc(Cl)c2)CC1	D1 antag -36
CCN(CC)c1ccc(NS(=O)(=O)c2ccc3c(c2)CCCN3C(C)=O)c(C)c1	none
CC(C)(C#N)NC(=O)C1CCCN1S(=O)(=O)c1ccc2ccccc2c1 (stereo unspecified)	none
CCOc1ccc(NC(=O)Cn2cc(C(=O)c3ccc(OCC)cc3)c(=O)c3cc4c(cc32)OCCO4)cc1	none
Cc1cccc(-n2ncc3c(NC4CCCC4)ncnc32)c1	D1 antag -34
CSc1ccc(CCNC(=O)c2ccc(-c3nc(COc4ccc(C)cc4)c(C)o3)cc2)cc1	none
Cc1cccc(CSc2nc(=O)c3c(n2C)NC(=O)CC3c2cccc(O)c2)c1 (stereo unspecified)	none
CCc1nn(CC(=O)NCCCN(C)Cc2ccccc2)c(=O)c2cc3sc(C)cc3n12	D1 antag -37
COc1ccc(S(=O)(=O)NCCc2csc3nc(-c4cccc(C)c4)nn23)cc1F	none (no result: D1 antag)
CC(=O)c1c(Cl)nc2cccc3c2c1-c1ccccc1C3=O	TRHR PAM 34.3
O=C(Nc1ccc(N2CCCC2)c(Cl)c1)c1ccc([N+](=O)[O-])o1	none
Cc1ccccc1Nc1nnc(SCC(=O)NCc2cccs2)s1	D1 antag -41
Cc1nn(-c2cc(C(F)(F)F)ccc2Cl)c2nc(C(Cl)(Cl)Cl)[nH]c(=O)c12	D1 antag -37.7
O=C(NCCc1c[nH]c2ccccc12)C(=O)NCC1OCCCN1S(=O)(=O)c1cc(F)ccc1F (stereo unspecified)	none
Nc1cc(N)nc(SCCOc2ccccc2F)n1	none
O=C1[C@H]2C(c3ccccc3)=NN(c3ccccc3)[C@H]2C(=O)N1c1ccccc1	D1 antag -45
CC1CCN(c2ccc3c(c2)S(=O)(=O)c2cccc(C(=O)NC4CCCCC4)c2C3=O)CC1	TRHR agonist 39.0, D1 agonist 34.5, D1 antag -30.8
CCOc1ccc(S(=O)(=O)Nc2ccc(C(=O)N3CCCC3)cc2)cc1	none
CCOC(=O)c1cc(C#N)c(SC)nc1C	none
COc1ccc(C)cc1Nc1c2c(nc3ccccc13)CCC2	D1 antag -55.0!
COc1cc2c(=O)n(Cc3ccccc3Cl)c(=O)n(CC(=O)Nc3ccc(C)c(C)c3)c2cc1OC	none
COc1ccc(NC(=O)c2ccc(COc3ccccc3OC)o2)cc1OC	none
Cc1ccc(C)c(NC(=O)C(c2ccccc2)N2Cc3ccccc3C2=O)c1 (stereo unspecified)	TRHR PAM 32
COc1ccccc1CNC(=O)c1cc(Sc2cccc(Cl)c2)nc2ccccc12	none
CC(c1ccccc1C(O)(c1ccccc1)c1ccccc1)N(C)C (stereo unspecified)	D1 agonist 100, D1 antag -39
Cc1ccccc1CSCC(=O)N/N=C/c1cccs1	D1 antag -41.3
C=Cc1nc(Nc2cc(F)cc(F)c2)nc(NC2CCCC2)n1	none
CCC(C(=O)OC(C)C)c1ccc2ccccc2c1 (stereo unspecified)	none (no result: D1 antag)
CSc1ccc(COC(=O)c2cc([N+](=O)[O-])ccc2N2CCOCC2)cc1	none
O=[N+]([O-])c1cc(-c2nc(-c3ccccc3)no2)ccc1NCc1cccnc1	none
CCOc1ccc(S(=O)(=O)N2CCN(c3ccc(C)cc3C)CC2)c2ccccc12	none
O=C(CSc1nnc(-c2ccncc2)o1)Nc1ccccc1Cl	none
COc1ccccc1Oc1ccc2c(c1)C(=O)N(c1cccc(O)c1)C2=O	none
COc1ccc(NC(=O)CN(C)C(=O)c2ccccc2OCC(=O)Nc2cccc(C(F)(F)F)c2)cc1	D1 antag -33
Cc1ccc2cc(COC(=O)c3cccc([N+](=O)[O-])c3)c(=O)[nH]c2c1	D1 antag -33.7
CCCN1C2CCCC1CC(NC(=O)c1ccccc1OC)C2 (stereo unspecified)	none
COc1ccc(NC(=O)/C(C#N)=C/c2c(C)nn(-c3ccc(F)cc3)c2Cl)cc1OC	D1 antag -32
CCc1ccc(-c2[nH]c3c(c2-c2sc(C)c(C(=O)OC)c2O)c(=O)n(C)c(=O)n3C)cc1	none
CCOC(=O)Cn1c(=O)n(C2CCCC2)c(=O)c2ccccc21	TRHR PAM 41
